HT1080NT lethal: kills 2HG-producing HT-1080-NT fibrosarcoma cells. Potency, µM (series often up to 46.1 µM), hits mostly cytotoxic. HT-1080-NT fibrosarcoma viability, CellTiter-Glo ATP luminescence, 48 h. AID 686970. actives 1.6% (n = 360,000);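 also: NT is the 2HG producing partner of a matched IDH1 knockdown line; nearly all actives have a fitted effect of over 55% in size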
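Luminescent CellTiter-Glo readout after 48 hours of compound exposure at 37 degrees C defined viability of HT-1080-NT cells. Activity was normalized to DMSO wells and cell-free media wells; concentration-response curves were fitted and assigned curve classes.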
12-LOX inh: inhibitors of human 12S-lipoxygenase ALOX12; P18054; purified 12hLO, xylenol orange hydroperoxide absorbance; Potency, µM (highest dose often 108 µM), most hits filed as inhibitors; actives 1.1% (n = 580,000); AID 1671190
Target sequence (P18054 whole entry, looked up): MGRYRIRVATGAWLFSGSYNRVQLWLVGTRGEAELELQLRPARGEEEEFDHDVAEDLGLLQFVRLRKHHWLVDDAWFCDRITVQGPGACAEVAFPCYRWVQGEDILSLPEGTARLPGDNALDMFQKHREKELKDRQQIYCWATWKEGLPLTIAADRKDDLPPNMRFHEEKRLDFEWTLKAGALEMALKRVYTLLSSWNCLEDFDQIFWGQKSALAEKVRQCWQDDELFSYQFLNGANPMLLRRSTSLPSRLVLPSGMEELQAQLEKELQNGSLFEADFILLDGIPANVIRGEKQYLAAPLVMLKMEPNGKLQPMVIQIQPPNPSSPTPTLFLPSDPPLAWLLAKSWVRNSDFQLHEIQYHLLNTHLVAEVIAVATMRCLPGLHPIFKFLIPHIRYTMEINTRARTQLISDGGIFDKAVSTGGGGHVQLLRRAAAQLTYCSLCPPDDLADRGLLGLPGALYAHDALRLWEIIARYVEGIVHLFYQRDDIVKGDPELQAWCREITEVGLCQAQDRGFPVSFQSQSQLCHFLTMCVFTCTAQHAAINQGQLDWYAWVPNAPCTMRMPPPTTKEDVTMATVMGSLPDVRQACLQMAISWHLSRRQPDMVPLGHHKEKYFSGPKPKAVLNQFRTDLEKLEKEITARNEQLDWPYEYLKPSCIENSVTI
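Hydroperoxide product was detected by ferrous iron/xylenol orange as the 573 to 405 nm absorbance ratio. Arachidonic acid at 40 uM (final) was turned over for 30 min at room temperature by 150 nM human 12hLO, pH 7.0 Hepes buffer, after 15 min compound preincubation.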
IL1B secr inh: inflammasome signaling inhibition, IL-1 beta readout | THP-1 LPS/ATP IL-1B secretion, AlphaLISA, 16 h; active compounds read low | actives 4.7% (n = 360,000) | activity change, % at 57.5 µM; in the data active = activity change below about -50%; inconclusive = mostly about -30% to -49%
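Secreted IL-1B measured by AlphaLISA bead assay after 16 h compound exposure of THP-1 cells; compounds (final up to 57.5 uM) added 1 h before LPS (250 ng/mL) and ATP (1.25 mM) stimulation; lower signal means less secretion.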
TDP1 cell CPT: DT40-hTDP1 cell growth loss with CPT; actives 12% (n = 420,000); Potency, µM (doses to about 46.2 µM), usual class: inhibitors; chicken DT40 Tdp1-/-;hTDP1 cells + 20 nM CPT, ATP luminescence, 48 h; also: nearly all actives have a fitted effect of over 55% in size
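Chicken DT40 Tdp1-/- cells stably complemented with human TDP1 were seeded at 400 cells/well in medium containing 20 nM camptothecin, exposed to pin-transferred compounds, and grown at 37 °C for at least 48 hr. Viability was read as ATP luminescence.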
TDP1 cell noCPT: qHTS for Inhibitors of human tyrosyl-DNA phosphodiesterase 1 (TDP1): qHTS in cells in absence of CPT. DT40 Tdp1-/- hTDP1 cells, no CPT, ATP luminescence, 48 h. Potency, µM (series often up to 46.2 µM), actives largely listed as inhibitors. actives 15% (n = 420,000); also: nearly all actives have a fitted effect of over 55% in size
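Chicken DT40 Tdp1-/- cells complemented with human TDP1, screened without camptothecin (DMSO vehicle only), 400 cells/well. Compounds pin-transferred, cells incubated at 37 °C for at least 48 hr. Growth read as ATP-dependent luminescence (CellTiter-Glo, 30 min at RT).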
HT1080 IDH1KD tx: HT-1080 IDH1 knockdown cell toxicity (counter line); HT-1080 IDH1 knockdown viability, ATP luminescence, 48 h; Potency, µM (highest dose often 46.1 µM), usual class: cytotoxic; actives 2% (n = 360,000)
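In this qHTS, HT-1080 cells depleted of IDH1 are exposed for 48 h at 37 °C to compound titrations. Toxicity is scored from CellTiter-Glo luminescence, with DMSO as full viability and medium alone as none.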
Each line names hits and unclear results; the compound was inactive in the other large screens. Many of the other results were omitted from the sample, so hits are more common in it than they were. Unless noted, calls follow the shape of the dose curve; as a rule, active = well fitted curve in the direction sought with a large enough effect; inconclusive = small, poorly fitted or top-dose-only effect, or another doubt; inactive = no such curve, though single readings can be large; an effect the other way counts as inactive or inconclusive.

CC(C)CNC(=O)N1CCCN(Cc2ccncc2)C(c2ccccc2)CC(=O)NCC1 (stereo unspecified)	none (no result: HT1080NT lethal, IL1B secr inh, TDP1 cell CPT, TDP1 cell noCPT, HT1080 IDH1KD tx)
CCN1C(C(=O)c2ccccc2)=C(Nc2ccccc2C)c2ccccc2S1(=O)=O	12-LOX inh inconclusive, IL1B secr inh inconclusive, TDP1 cell noCPT inconclusive
O=C(NCc1ccco1)c1ccc(N2CCOCC2)c([N+](=O)[O-])c1	none
COc1cc(CCc2ccccc2)c(C(=O)O)c(O)c1CC=C(C)C	12-LOX inh inconclusive, TDP1 cell CPT 23µM, TDP1 cell noCPT 18µM
COc1ccc2ccccc2c1C=NN1CCCCC1	12-LOX inh inconclusive, TDP1 cell noCPT inconclusive
COc1cccc(OCc2nc([C@@H]3C[C@H]3c3ccccc3)n(CCO)n2)c1	none (no result: HT1080NT lethal, IL1B secr inh, TDP1 cell CPT, TDP1 cell noCPT, HT1080 IDH1KD tx)
C/C(=N\N1CCN(C2c3ccccc3-c3ccccc32)CC1)c1ccncc1	12-LOX inh inconclusive, TDP1 cell CPT 16µM, TDP1 cell noCPT 16µM
CCCCCC(=O)N1C[C@H](n2cc(COC(=O)c3ccccc3)nn2)[C@@H](O)C[C@@H]1c1ccc(Cl)cc1	HT1080NT lethal inconclusive, 12-LOX inh inconclusive, TDP1 cell CPT inconclusive, TDP1 cell noCPT 16µM, HT1080 IDH1KD tx inconclusive
CC(C)Oc1ccc(CNC(=O)C2CCN(C(=O)c3sccc3-n3cccc3)CC2)cc1	TDP1 cell noCPT inconclusive (no result: HT1080NT lethal, IL1B secr inh, HT1080 IDH1KD tx)
CCCN1CCC(=O)N([C@H](CSc2ccc(C)cc2)Cc2ccccc2)CC1	TDP1 cell CPT 29µM, TDP1 cell noCPT inconclusive
CCN(CC(=O)Nc1c(F)cccc1F)C(=O)CCNC(=O)c1ccc([N+](=O)[O-])cc1	none
COc1ccc(CC(=O)Nc2sc3c(c2C(=O)Nc2cccc(Cl)c2)CCCCC3)cc1	TDP1 cell CPT inconclusive, TDP1 cell noCPT inconclusive (no result: HT1080NT lethal, IL1B secr inh, HT1080 IDH1KD tx)
CCc1nncn1C1CCN(S(=O)(=O)c2ccc(F)c(Cl)c2)CC1	none (no result: HT1080NT lethal, IL1B secr inh, TDP1 cell CPT, TDP1 cell noCPT, HT1080 IDH1KD tx)
CC(=O)N1CCN(C(=O)c2cc(-c3cccs3)nc3ccccc23)CC1	none (no result: HT1080NT lethal, IL1B secr inh, TDP1 cell CPT, TDP1 cell noCPT, HT1080 IDH1KD tx)
O=C(NCc1ccc2c(c1)OCO2)c1nc(S(=O)(=O)Cc2ccccc2)ncc1Cl	HT1080NT lethal 16µM, IL1B secr inh -104, TDP1 cell CPT 2.6µM, TDP1 cell noCPT 4.1µM, HT1080 IDH1KD tx 16µM
Cc1ccc(S(=O)(=O)c2nc(Nc3ccccc3N3CCOCC3)sc2Cl)cc1	12-LOX inh inconclusive, TDP1 cell CPT inconclusive, TDP1 cell noCPT inconclusive
Cc1ccc2nc3n(c(=O)c2c1)-c1ncccc1C(=O)NC3Cc1ccccc1 (stereo unspecified)	12-LOX inh inconclusive, TDP1 cell CPT inconclusive, TDP1 cell noCPT inconclusive
O=C1NC(Cc2ccccc2)c2nc3ccc(F)cc3c(=O)n2-c2cc3ccccc3cc21 (stereo unspecified)	HT1080NT lethal 5.8µM, TDP1 cell CPT 5.2µM, TDP1 cell noCPT 5.2µM, HT1080 IDH1KD tx 5.8µM
COc1ccc(S(=O)(=O)N2CCCCC2c2nc(-c3cnccn3)n[nH]2)cc1 (stereo unspecified)	none (no result: HT1080NT lethal, IL1B secr inh, TDP1 cell CPT, TDP1 cell noCPT, HT1080 IDH1KD tx)
CCOc1ccc(CNC(=O)CSc2cc(=O)n(CC)c3ccccc23)cc1	TDP1 cell noCPT inconclusive (no result: HT1080NT lethal, IL1B secr inh, HT1080 IDH1KD tx)
O=C(O)/C=C/S(=O)(=O)c1ccc2ccccc2c1	TDP1 cell CPT inconclusive, TDP1 cell noCPT inconclusive
COc1ccc(CCN2C(=O)CC(Nc3ccc(N4CCOCC4)cc3)C2=O)cc1OC (stereo unspecified)	TDP1 cell noCPT 2.3µM
CN1C(=O)CC(Nc2cccc3cccc(N)c23)C1=O (stereo unspecified)	none (no result: 12-LOX inh)
COc1ccccc1NS(=O)(=O)c1cc(NC(=O)Nc2ccccc2)ccc1N1CCCCC1	TDP1 cell CPT 18.4µM, TDP1 cell noCPT 18.4µM
CCOC(=O)C1CCCN(c2c(Nc3cc(C)cc(C)c3)c(=O)c2=O)C1 (stereo unspecified)	none
O=S(=O)(CC(CN1CCCC1)N1CCCC1)c1ccc2ccccc2c1 (stereo unspecified)	HT1080NT lethal 16µM, IL1B secr inh -107, TDP1 cell CPT 3.3µM, TDP1 cell noCPT 4.6µM, HT1080 IDH1KD tx 23µM
CCC(=O)/C=C1\Sc2ccc(OC)cc2N1CCO	HT1080NT lethal inconclusive
CCSc1ncc(Cl)c(C(=O)Nc2ccccc2Cl)n1	TDP1 cell noCPT inconclusive
CC1(C)Oc2ccc3ccc(=O)oc3c2/C(=C/Nc2ccc(O)cc2)C1=O	HT1080NT lethal inconclusive, IL1B secr inh -80.6, TDP1 cell noCPT inconclusive
N#Cc1c[nH]n2c(NC3CCCCC3)c(-c3ccccc3F)nc12	TDP1 cell CPT inconclusive, TDP1 cell noCPT inconclusive (no result: HT1080NT lethal, IL1B secr inh, HT1080 IDH1KD tx)
Cc1cc(C)c(NC(=O)/C(C#N)=C/c2ccc(OCc3ccc(F)cc3)cc2)c(C)c1	TDP1 cell CPT 2.6µM, TDP1 cell noCPT 6.5µM
CC(C)(C)NC(=O)C(c1cccc2ccccc12)n1c(=O)c(-c2ccccc2)nc2ccccc21 (stereo unspecified)	TDP1 cell CPT 21µM, TDP1 cell noCPT 0.13µM
CCC(=O)C1=C(O)C(c2cccc(Oc3ccccc3)c2)CCC1=O (stereo unspecified)	TDP1 cell CPT 21µM, TDP1 cell noCPT 9.2µM
NNc1ccc(F)cc1F	12-LOX inh 4.5µM (no result: HT1080NT lethal, IL1B secr inh, TDP1 cell CPT, TDP1 cell noCPT, HT1080 IDH1KD tx)
Cc1cccc(OCC(=O)N/N=C/c2cc([N+](=O)[O-])ccc2N2CCOCC2)c1	TDP1 cell CPT 20.6µM, TDP1 cell noCPT 18.4µM
COC(=O)c1ccc(COc2ccccc2/C=C(\C#N)C(=O)Nc2c(C)cc(C)cc2C)cc1	HT1080NT lethal 9.2µM, IL1B secr inh -79, TDP1 cell CPT 8.2µM, TDP1 cell noCPT 10µM, HT1080 IDH1KD tx 18µM

High-throughput results (PubChem)
